A selection: hits, their analogues and other compounds. The true share with any hit is near 9.5%.
NS1 function inh = inhibitors of influenza NS1 protein function; Potency, µM (top dose mostly 46.1 µM); 0.4% of 270,000 active; AID 2326; calls by dose curve; also: actives are rising curves; nearly all actives have a fitted effect of over 50% in size
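S. cerevisiae expressing influenza A NS1, grown in glucose, washed, then diluted 1:100 into pH 6.0 -URA galactose medium with 23 nl compound. Growth recovery read as OD600; NS1-free strain serves as control.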
SARS PLpro yeast = SARS-CoV PLP inhibition in yeast; S. cerevisiae expressing SARS-CoV PLpro, growth rescue; Potency, µM (highest dose often 32.9 µM), most hits filed as activators; 0.19% of 330,000 active; calls by dose curve; also: nearly all actives have a fitted effect of over 55% in size
RE007 growth inh = less growth of the S. pombe RE007 Vpr strain; Potency, µM (series often up to 92.2 µM), usual class: inhibitors; 0.21% of 360,000 active; S. pombe RE007 Vpr strain, BacTiter-Glo ATP luminescence, 24 h; AID 651644; active = well fitted falling curve with a large enough effect; inconclusive = small, poorly fitted or top-dose-only effect; inactive = no such curve, though single readings can be large or run the other way; also: nearly all actives have a fitted effect of over 50% in size
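Fission yeast RE007 carrying one integrated HIV-1 vpr copy, seeded at OD 0.01 in PMG+AL medium with 23 nL pinned compound. Grown 24 h at 30 degrees; viability read by BacTiter-Glo luminescence after 5 min.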
Pf growth 96h = inhibits malaria parasite growth, 96 h; Potency, µM (highest dose often 28.7 µM), usual class: inhibitors; AID 504834; P. falciparum luciferase reporter growth, 96 h; 6.9% of 320,000 active
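Parasite growth measured via integrated firefly luciferase reporter in P. falciparum. Infected erythrocytes at 2% hematocrit, 0.05% parasitemia final were treated 96 hours at 37 C under 5% CO2, and luminescence was read.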
Pf growth 48h = inhibits P. falciparum growth in the first generation, 48 h; 5.9% of 310,000 active; Potency, µM (series often up to 28.7 µM), usual class: inhibitors; P. falciparum luciferase growth in erythrocytes, 48 h
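Read-out is firefly luciferase luminescence from an integrated reporter in P. falciparum, so falling signal marks reduced parasite growth. Infected erythrocytes were at 2% hematocrit and 0.1% parasitemia (final) in Albumax-supplemented RPMI 1640.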
Numbers stand for hits; i = inactive; ? = inconclusive; nt = not tested or not shown; ! = not active in a repeat; [ ] = dose if it differs, or a comment. Unless noted, calls follow the shape of the dose curve; as a rule, active = well fitted inhibition curve with a large enough effect; inconclusive = small, poorly fitted or top-dose-only effect, or another doubt; inactive = no such curve, though single readings can be large or run the other way.

SMILES	NS1 function inh	SARS PLpro yeast	RE007 growth inh	Pf growth 96h	Pf growth 48h
O=[As](O)(O)c1ccc(Cc2ccc([As](=O)(O)O)cc2)cc1	i	nt	nt	nt	nt
O=C(CCCN1C(=O)c2ccccc2C1=O)N1CCCCC1	i	i	i	5.2µM	i
Clc1ccc2[nH]c3c(c2c1)CNCC3	i	i	i	?	i[0.00184 µM]
C#CCn1c(S(=O)(=O)Cc2ccccc2Cl)nc(-c2ccccc2)c1-c1ccccc1	i	i	i	?	8.3µM
COc1ccc(CCNC(=O)CCS(=O)(=O)c2ccc3c(c2)oc(=O)n3C)cc1OC	i	i	i	4.1µM	?
OC1CCN(Cc2nc(Cc3ccccc3Cl)no2)CC1	i	i	i	i	i
COc1ccccc1N(CC(O)COc1ccc(C)cc1)S(=O)(=O)c1ccccc1 (configuration not stated)	i	i	i	2.1µM	?
CC(C)(CC(=O)OCC(=O)Nc1ccccc1F)CC1=NS(=O)(=O)c2ccccc2N1	i	i	i	12µM	?
COc1ccccc1NC(=O)COC(=O)CC(C)(C)CC1=NS(=O)(=O)c2ccccc2N1	i	i	i	?	?
C[C@]12CCC(=O)C=C1CCC1C2CC[C@@]2(C)C1CC[C@@H]2O (some centres not stated)	nt	i	i	nt	nt
COc1c(S(=O)(=O)NCCN2CCOCC2)ccc(Cl)c1Cl	i	i	i	nt	i
COc1ccccc1NC(=O)COC(=O)C1=NN(c2ccccc2)C(=O)CC1	nt	i	i	nt	nt
CCOC(=O)CNC1CC(=O)N(c2ccc(Br)cc2)C1=O (configuration not stated)	i	i	13µM	i	?
COC(=O)[C@H]1[C@H]2C[C@@H]3c4[nH]c5cc(OC)ccc5c4CCN3C[C@H]2C[C@@H](OC(=O)c2ccc(N)cc2)[C@@H]1OC	i	i	i	13µM	12µM
O=C(NC(Nc1nc2ccc([N+](=O)[O-])cc2s1)(C(F)(F)F)C(F)(F)F)c1ccccc1Cl	i	i	i	0.93µM	1.5µM
CCCCOC(=O)Cn1c(=O)c2c(nc(Br)n2Cc2ccccc2)n(C)c1=O	i	i	i	?	9.28µM
Clc1cccc2c3c([nH]c12)CCNC3	i	i	i	0.59µM	i
Cc1nc(Oc2ccccc2)c2ccccc2n1	i	i	i	i	i
Cc1cc(C)cc(NC(=S)NC2CC3CCC(C2)N3Cc2ccco2)c1 (configuration not stated)	i	i	i	2.3µM	?
Cc1cc(=O)oc2cc(OCC(=O)N3CCN(C(=O)C4COc5ccccc5O4)CC3)c(Cl)cc12 (configuration not stated)	i	i	i	13µM	i
Cc1ccc(N2CC(O)(c3cccs3)[N+]3=C2CCCC3)cc1 (configuration not stated)	nt	i	i	5.2µM	?
CCOC(=O)C1CCN(c2nc3ccccc3nc2C(C#N)C(=O)NCCc2ccccc2)CC1 (configuration not stated)	i	i	nt	9.3µM	i
O=C(CNc1ccc(Cl)cc1)c1ccc(Br)cc1	nt	i	i	?	?
COc1ccc(CNC(=O)CCS(=O)(=O)c2ccc(Br)cc2)cc1	i	i	i	4.7µM	i
COc1cccc(CNC(=O)CCS(=O)(=O)c2ccc3c(c2)oc(=O)n3C)c1	i	i	i	i	i
SMILES	NS1 function inh	SARS PLpro yeast	RE007 growth inh	Pf growth 96h	Pf growth 48h
O=C(O)[C@@H]1[C@H]2C[C@H]3c4[nH]c5ccccc5c4CCN3C[C@@H]2CC[C@@H]1O	nt	nt	i[18.4 µM]	7.4µM	?
CC(Cn1cncn1)C(=O)N1CCN(S(=O)(=O)c2ccc(Cl)cc2)CC1 (configuration not stated)	i	i	i	i	i
O=c1[nH]nc(-c2ccc[nH]2)[nH]1	nt	nt	i	nt	nt
CCc1ccc(Nc2n[n+](-c3ccccc3)c(-c3cc(OC)c(OC)cc3Br)s2)cc1	i	i	i	11.7µM	?
CCCCCCCCCCCCCCCCn1cc[n+](C)c1	i	i	14.1µM	2.08µM!	3.29µM
CNC(=O)[C@H](Cc1c[nH]c2ccccc12)NC(=O)[C@@H](CC(=O)NO)CC(C)C	nt	nt	nt	i	3.8µM
CCc1nc2ccc(C(=O)Nc3cccc(NS(C)(=O)=O)c3)cn2c1N(C)C(=O)c1cccc(OC)c1	nt	nt	i	nt	nt
CCOC(=O)n1c(=O)oc2cc(S(=O)(=O)N3CCCCC3)ccc21	i	i	i	0.0029µM	?
Cc1cc(C(=O)NC(Cc2c[nH]c3ccccc23)C(=O)O)c(C)o1 (configuration not stated)	i	i	i	?	i
Cc1ccc[n+](CC(=O)c2ccc(Cl)cc2)c1	i	i	i	0.83µM	i
C=CCOc1ccc(/C=N/NC(=O)c2cc3c(OC)cc(OC)cc3[nH]2)cc1	i	i	i	2.3µM	3.3µM
CCOC(=O)C1CCCN(c2nc3ccccc3nc2C(C#N)C(=O)OC(C)COC)C1 (configuration not stated)	i	i	i	?	?
CCc1ccc(CN2CCC(C(=O)Nc3ccc(-n4nc(C)cc4C)cc3)CC2)o1	i	i	i	?	6.6µM
Cc1ccc(S(=O)(=O)N2CCN(CC(=O)N(CC(C)C)c3c(N)n(CC(C)C)c(=O)[nH]c3=O)CC2)c(C)c1	i	i	i	4.1µM	?
COc1ccccc1C(=O)NCC(=O)OCC(=O)Nc1ccc2[nH]c(=O)[nH]c2c1	nt	i	i	i	i
CCC1=Nc2cc(C(=O)N3CCCCC3)ccc2Sc2ccc(C)cc21	i	i	i	i	?
CC[n+]1ccccc1/C=C1\Sc2ccc(C)cc2N1C	i	i	?	i	1µM
COc1ccc(N(C(=O)CCl)C(C)(C(=O)Nc2c(C)cccc2C)c2ccccn2)cc1 (configuration not stated)	i	i	i	?	4.7µM
Nc1c2c(nc3ccccc13)CCCC2	i	i	i[18.4 µM]	8.5µM	?
CC(SCc1ccccc1)C(=O)Nc1ccccc1F (configuration not stated)	i	i	i	0.93µM	i
O=C(Nc1ccc(F)cc1)OCCOc1ccc(Br)cc1	i	i	i	i	i

From PubChem BioAssay
